Screens as filed in PubChem.
Sampled rows, rich in hits. Any-hit rate of the full collection: about 1.2%.
RGS7-Gao reg = modulates binding of RGS7 to human Galphao. P09471. Multiplexed bead flow cytometry; actives lie on both sides. binding response (% of control), % at 10 µM. 0.35% of 220,000 active; in the data active means binding response below about 49% or above about 150%; inconclusive means no clear call, values can overlap the other calls; inactive means in between;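 further: fluorescent Galphao held in activated GDP-AlF4 state binding bead-coupled RGS7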
Target sequence (P09471 whole entry, looked up): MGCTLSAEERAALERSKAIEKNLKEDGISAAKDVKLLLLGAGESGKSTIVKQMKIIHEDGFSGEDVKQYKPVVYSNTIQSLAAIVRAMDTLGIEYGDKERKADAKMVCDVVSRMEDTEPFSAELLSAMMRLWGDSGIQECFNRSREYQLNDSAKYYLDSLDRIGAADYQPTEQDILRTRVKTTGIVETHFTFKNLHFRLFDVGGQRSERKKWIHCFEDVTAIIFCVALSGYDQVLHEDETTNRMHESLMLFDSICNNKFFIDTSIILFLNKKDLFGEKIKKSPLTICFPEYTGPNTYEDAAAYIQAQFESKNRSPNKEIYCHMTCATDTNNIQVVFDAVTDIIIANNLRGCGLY
RGS8-Gao reg = regulators of human RGS8-Galphao interaction | P09471 | multiplexed bead flow cytometry, RGS8-Galphao binding; actives lie on both sides | response (percent of control binding), % at 10 µM | 0.34% of 220,000 active | AID 1423; in the data active means response below about 60% or above about 140%; inactive means in between;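 further: Galphao activated as the GDP aluminium fluoride complex binding bead-coupled RGS8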
RGS16-Gao HTS = RGS16-Galphao interaction regulator (human). O15492+P09471. bead-based flow cytometry RGS16-Galphao binding, fluorescence; actives lie on both sides. binding response (% of control), % at 10 µM. 0.38% of 220,000 active;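 further: Galphao activated by GDP with aluminum fluoride before binding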
Target sequence (O15492 whole entry, looked up): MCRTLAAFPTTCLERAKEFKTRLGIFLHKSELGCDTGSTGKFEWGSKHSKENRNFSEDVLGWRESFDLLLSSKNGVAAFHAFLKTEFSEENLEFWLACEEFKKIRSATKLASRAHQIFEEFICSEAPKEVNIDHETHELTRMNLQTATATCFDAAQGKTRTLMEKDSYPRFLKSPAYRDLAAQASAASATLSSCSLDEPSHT
Target sequence (P09471 whole entry, looked up): as the sequence (P09471 whole entry, looked up) above
RGS4-Gao reg = human RGS4-Galphao interaction regulation | 0.33% of 220,000 active | P09471 | binding response (% of control), % at 10 µM | Multiplexed bead flow cytometry, RGS4-Galphao binding; actives lie on both sides | AID 1415; in the data active means binding response below about 49% or above about 150%; inactive means in between;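 further: fluorescent Galphao activated with aluminum fluoride binding bead-coupled RGS4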
Avidin bead fluor = compound fluoresces at 488/530 nm on avidin beads. fluorescence (KMESF) at 10 µM. AID 1775. compound fluorescence 488/530 nm, flow cytometry; hits give high values. 0.38% of 220,000 active; in the data active means fluorescence above about 47
GSH fluor = compound fluoresces at 488/530 nm on GSH beads. AID 1776. GSH beads flow cytometry, compound fluorescence 488/530 nm; hits give high values. 0.25% of 190,000 active. fluorescence (KMESF) at 10 µM; in the data active means fluorescence above about 89;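 further: glutathione beads carrying GST-tagged Bcl family fusion proteins plus one bare bead set; values are compound well signal with DMSO vehicle wells as background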
RGS-Gao = modulates binding between human RGS4 and Galphao; shares compounds with RGS16-Gao HTS; multiplexed bead flow cytometry, RGS–Galpha-o binding; RGS4–Galpha-o binding response, % at 10 µM; 99% of 1,600 active; AID 1504;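 further: fluorescently labeled Galpha-o bound to GDP with aluminium fluoride binding biotinylated RGS beads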
Avidin counter = interferes with biotinylated probe binding to avidin beads. inhibition, % at 10 µM. AID 1783. 1,700 tested, under 10 active. streptavidin beads, fluorescein-biotin binding, flow cytometry. shares compounds with RGS16-Gao HTS;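 active means inhibition above 50%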;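 further: median green fluorescence of gated singlet beads compared with DMSO control wells; 0% = DMSO wells and 100% = complete loss of bead fluorescence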
RGS8-Gao single = confirmation of regulators of human RGS8-Galphao interaction; shares compounds with RGS16-Gao HTS; bead-based flow cytometry RGS8-Galphao binding, fluorescence; actives lie on both sides; binding response (% of control), % at 10 µM; 3% of 1,700 active; AID 1836; in the data active means binding response below about 72% or above about 130%; inactive means in between;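 further: Galphao activated as GDP AlF4 complex before binding bead RGS8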
RGS7-Gao single = confirmation of regulators of human RGS7-Galphao interaction | shares compounds with RGS16-Gao HTS | bead-based flow cytometry RGS7-Galphao binding; actives lie on both sides | response (percent of control binding), % at 10 µM | 7.8% of 1,700 active; in the data active means response below about 75% or above about 130%; inactive means in between;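 further: fluorescent Galphao activated with GDP and aluminum fluoride binding bead-coupled RGS7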
RGS16-Gao single = RGS16-Galphao interaction regulation, single point confirmation; AID 1838; shares compounds with RGS16-Gao HTS; response (% of control binding), % at 10 µM; bead-based flow cytometry, RGS16-Galphao binding; actives lie on both sides; 4% of 1,700 active; in the data active means response below about 74% or above about 130%; inactive means in between;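 further: Galphao activated as the GDP aluminium fluoride complex binding bead-coupled RGS16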
RGS4-Gao single = confirmation of regulators of human RGS4-Galphao interaction; AID 1840; 4% of 1,700 active; RGS4-Galphao binding, multiplexed bead flow cytometry; actives lie on both sides; binding response (% of control), % at 10 µM; shares compounds with RGS16-Gao HTS; in the data active means binding response below about 74% or above about 130%; inactive means in between
RGS19-Gao single = RGS19-Galphao interaction regulation, single point confirmation | shares compounds with RGS16-Gao HTS | 5% of 1,700 active | bead-based flow cytometry RGS19-Galphao binding; actives lie on both sides | response (percent of control binding), % at 10 µM; in the data active means response below about 50% or above about 160%; inactive means in between;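 further: 100% = no compound control and 0% = blank background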
* marks the source's active call; other numbers are inactive results; ? = inconclusive; . = not tested or not shown; [ ] = remark or other dose. Unless noted, how the calls were made is not given here.

SMILES	RGS7-Gao reg	RGS8-Gao reg	RGS16-Gao HTS	RGS4-Gao reg	Avidin bead fluor	GSH fluor	Avidin counter	RGS8-Gao single	RGS7-Gao single	RGS16-Gao single	RGS4-Gao single	RGS19-Gao single	others
CC(C)CSc1ccc(S(=O)(=O)NCC(=O)O)cc1[N+](=O)[O-]	278*[activator]	97	96	125	169*	21	0	97	98	97	97	97	RGS-Gao=125*
Cc1cc(Oc2ccc(=O)n(C)n2)nc(=S)[nH]1	102	97	98	99	9	15	.	.	.	.	.	.
Cc1cc(C)c(O)c(-c2n[nH]c3c2C(c2cccc(O)c2)N(Cc2ccco2)C3=O)c1 (stereo not drawn)	?	104	105	100	5	.	.	.	.	.	.	.
CCOC(=O)Cc1csc(NC(=O)NC2(C(F)(F)F)Oc3cc(Cl)c(Cl)cc3O2)n1	97	98	97	97	12	35	.	.	.	.	.	.
N#Cc1cnn2ccn(C3OC(CO)C(O)C3O)c12 (stereo not drawn)	?	91	88	87	6	.	.	.	.	.	.	.
COc1cc(OC)cc(-c2nc(-c3ccccc3OC)no2)c1	10*	14*	3.8*	0.9*	-2	65	-2	109	109	109	111	110
FC(F)C(F)(F)c1cc(-c2ccc(Cl)cc2)n[nH]1	?	104	108	110	5	.	.	.	.	.	.	.
COc1ccccc1N1CCN(C(=O)CSc2nc(N)cc(=O)[nH]2)CC1	277*[activator]	89	113	88	201*	12	1	104	106	106	105	129	RGS-Gao=88*
Cc1cc(C)n(-c2nnc3c4ccccc4n(C)c3n2)n1	?	103	100	99	8	.	.	.	.	.	.	.
O=C(CCSCc1cccc(Cl)c1)NC1CCCC1	100	101	106	103	14	12	.	.	.	.	.	.
CCOC(CNC(=O)c1cccn2c(=O)c3cc(Cl)ccc3nc12)OCC	48*	71	54	52	4	18	0	101	99	102	98	106	RGS-Gao=52*
Nc1cccc(CCc2nc3cc4ccccc4cc3[nH]2)c1	83	70	8.6*	89	6	8	-1	98	93	94	97	108	RGS-Gao=89*
CCc1ccc(N2C(=O)CC(Cn3nc(C)cc3C)C2=O)cc1 (stereo not drawn)	?	98	110	90	5	.	.	.	.	.	.	.
Cc1ccc2nc(C)c3c(c2c1)SCC3	?	103	193*[activator]	207*[activator]	102*	.	0	101	100	102	101	107
Oc1ccc(N=Nc2n[nH]c(-c3ccccc3)n2)cc1	87	82	14*	91	7	12	1	95	56*	72*	72*	35*	RGS-Gao=91*
COc1ccc(C(=O)Nc2cc(C)on2)cc1S(=O)(=O)N1CC(c2ccccc2)CC1=O (stereo not drawn)	108	101	103	101	7	12	.	.	.	.	.	.
CCc1cccc(CC)c1NC(=O)C1CC(=O)N(c2ccc3c(c2)OCCO3)C1 (stereo not drawn)	88	107	-578*	86	2	8	.	.	.	.	.	.	RGS-Gao=86*
CCOc1ccc(NC(=S)Nc2ccc(OCC)cc2)cc1	101	104	108	101	12	14	.	.	.	.	.	.
COc1cc2c(cc1NC(=O)CSc1nnc(Cc3cccs3)n1C)oc1ccccc12	248*[activator]	128	314*[activator]	315*[activator]	105*	45	1	102	104	103	102	93
CC(/C=C1\SC(=O)N(CCCC(=O)O)C1=O)=C\c1ccccc1	160*[activator]	132	83	165*[activator]	2	13	-1	101	98	97	98	104
Cc1nn(-c2ccccc2)c(C)c1/C=N\N1CCN(c2ccc(Cl)cc2)CC1	.	.	.	.	.	17	0	99	101	102	102	91
CCC(C)(C(=O)NC1CCCCC1)N(C(=O)CC1NC(=O)NC1=O)c1c(C)n(C)n(-c2ccccc2)c1=O (stereo not drawn)	101	102	104	102	24	26	.	.	.	.	.	.
O=C(Cn1cnc2ccccc2c1=O)N1CCc2ccccc2C1	93	97	99	93	21	11	.	.	.	.	.	.
CCN(CC)C(=O)c1ccc(S(=O)(=O)NCc2cccnc2)cc1	.	.	.	.	.	39	2	101	122	106	108	118
CN1C(=O)NC(c2cccc(O)c2)C(C(=O)c2cccs2)C1(O)C(F)(F)F (stereo not drawn)	103	101	100	100	28	19	.	.	.	.	.	.
CS(=O)(=O)N(CCc1ccccc1)CC(=O)NCc1ccc2c(c1)OCO2	13*	14*	3.7*	11*	0	42	0	93	88	90	90	90
N#Cc1ccccc1Oc1ccccc1C=O	?	99	106	100	10	22	.	.	.	.	.	.
O=C(O)CCNS(=O)(=O)c1ccc2ccccc2c1	100	101	102	101	39	15	.	.	.	.	.	.
CC(=O)NN1C(=O)c2ccccc2NC1c1ccccn1 (stereo not drawn)	94	85	22*	97	7	14	2	104	103	101	105	108	RGS-Gao=97*
CC1(C)OC(=CC=Nc2ccc(Cl)cc2)OC1(C)C	?	110	112	114	7	.	.	.	.	.	.	.
